# According to PubChem BioAssay (Tox21):
# Values joined by “and” are separate entries in the source; they are usually repeats but may differ in a detail not shown here. Equal values may be shown once. Active and inactive are the calls of the source. Entries that show only a call come without a potency. The call rests on the fitted dose curve.
# Molecular target: Acetylcholinesterase (Homo sapiens) (UniProt P22303)
# Assay: Acetylcholinesterase (AChE) small molecule antagonists: enzyme-based qHTS assay with human liver microsomes (AID 1347399); further: nearly all actives have a fitted effect of over 60% in size
# Conditions: Potency: qHTS inhibition; series mostly up to 115 µM
# Description: National Center for Advancing Translational Sciences [NCATS]
# Division of Preclinical Innovation [DPI]
# U.S. Environmental Protection Agency [EPA]
# National Institutes of Environmental Health Sciences [NIEHS]
# National Toxicology Program [NTP]
# U.S. Food and Drug Administration [FDA]
# Acetylcholinesterase (AChE) is the primary cholinesterase in the body that hydrolyzes a key neurotransmitter, acetylcholine. Inhibition of AChE activity can lead to neurotoxicity. The known inhibitors include organophosphorous pesticides (OP), chemical warfare agents, drugs, and various phytochemicals. Some compounds like OP compounds may need metabolic activation to be active AChE inhibitors. The cytochrome P450 (CYP) superfamily in the human microsomes is responsible for the metabolism of various endogenous and exogenous compounds.
# An enzyme-based assay with the recombinant human AChE, human liver microsomes and Amplite Colormetric acetylcholinesterase assay kit (AAT Bioquest, Sunnyvale, CA) was used to evaluate compounds in the Tox21 10K library that need metabolic activation for AChE inhibition. The assay uses 5, 5-dithiobis-(2-nitrobenzoic acid) (DTNB) to quantify the thiocholine produced from the hydrolysis of acetylthiocholine by AChE.
# Tox21 Assay Protocol Summary:
# For the enzyme-based AChE assay with microsomes addition, a mixture of human AChE (50 mU/mL) and human liver microsomes (0.25 mg/mL, final concentration) in 3 uL/well was dispensed into black, clear-bottom 1536-well plates using a Multidrop Combi dispenser (Thermo Scientific, MA). Then, 23 nL of compound or DMSO (vehicle control) was transferred into the assay plates by a Pintool Station (Wako Automation, CA). Following compound addition, 1 uL of NADPH (0.25 mg/mL, final concentration) was transferred to the assay plate by a Flying Reagent Dispenser (Beckman Coulter, CA). The plates were incubated for 30 min at 37 C and 5% CO2, followed by the addition of 4 uL of colorimetric detection cocktail solution (DTNB, acetylthiocholine) into each well using a Flying Reagent Dispenser (Beckman Coulter, CA) and then 10 min incubation at room temperature.
# Potency means the concentration at half of the fitted maximal effect.
# Acetylcholinesterase (Homo sapiens), sequence (P22303 whole entry, looked up): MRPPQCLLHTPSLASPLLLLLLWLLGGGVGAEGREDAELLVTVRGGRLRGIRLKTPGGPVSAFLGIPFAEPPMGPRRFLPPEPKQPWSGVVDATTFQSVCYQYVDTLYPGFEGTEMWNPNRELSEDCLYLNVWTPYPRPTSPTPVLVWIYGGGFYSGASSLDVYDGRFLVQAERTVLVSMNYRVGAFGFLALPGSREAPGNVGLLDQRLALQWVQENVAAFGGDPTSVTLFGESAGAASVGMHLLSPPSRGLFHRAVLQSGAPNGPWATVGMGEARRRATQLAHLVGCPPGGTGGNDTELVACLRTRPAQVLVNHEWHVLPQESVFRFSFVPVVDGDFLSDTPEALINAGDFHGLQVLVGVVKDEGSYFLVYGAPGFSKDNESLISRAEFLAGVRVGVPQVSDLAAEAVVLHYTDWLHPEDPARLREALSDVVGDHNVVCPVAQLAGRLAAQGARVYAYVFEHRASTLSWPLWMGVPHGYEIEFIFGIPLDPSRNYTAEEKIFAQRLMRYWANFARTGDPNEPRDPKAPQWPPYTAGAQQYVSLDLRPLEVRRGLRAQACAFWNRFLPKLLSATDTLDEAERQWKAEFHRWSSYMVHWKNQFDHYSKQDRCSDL
row,SMILES,Potency
1,c1ccc2c(c1)CCCC2,inactive
2,O=[N+]([O-])c1ccc(Cl)cc1,inactive
3,Nc1ncc([N+](=O)[O-])s1,inactive
4,Nc1cccc(Cl)c1,inactive
5,CCNc1nc(Cl)nc(NC(C)C)n1,inactive
6,Cc1cccc(C)c1NC(=O)CN1CCCC1=O,inactive
7,C[C@H]1C(=O)O[C@@H]2CCN3CC=C(COC(=O)[C@](C)(O)[C@]1(C)O)[C@H]23,inactive
8,Cc1ccc(N=C=O)cc1N=C=O,inactive
9,COP(=S)(OC)SCN1C(=O)c2ccccc2C1=O,inactive
10,O=C(O)Cc1ccccc1,inactive
11,COP(=S)(OC)Oc1ccc(SC)c(C)c1,inactive
12,C=CC#N,inactive
13,OC[C@@H](O)[C@H]1O[C@@H]2O[C@H](C(Cl)(Cl)Cl)O[C@@H]2[C@H]1O,inactive
14,CSc1nnc(C(C)(C)C)c(=O)n1N,inactive
15,COC(C)(C)CCCC(C)C/C=C/C(C)=C/C(=O)OC(C)C (stereo not given),inactive
16,Cc1cc(O)ccc1Cl,inactive
17,CC(C)(C)C(=O)CCl,inactive
18,C=CCN=C=S,inactive
19,Sc1ccccc1,inactive
20,CC(C)CCCCCCOC(=O)c1ccccc1C(=O)OCCCCCCC(C)C,inactive

row,SMILES,Potency
1,O=C(O)C(Br)Br,inactive
2,CN(C)C(=O)Nc1cccc(C(F)(F)F)c1,inactive
3,N#Cc1cccc(C#N)c1,inactive
4,CNC(=O)O/N=C(\SC)C(=O)N(C)C,12.3 µM (active) and 20 µM (active)
5,O=[N+]([O-])c1cc([As](=O)(O)O)ccc1O,inactive
6,COc1nc(NC(C)C)nc(NC(C)C)n1,inactive
7,Nc1ccc([As](=O)(O)O)cc1,inactive
8,ClC(Cl)c1ccccc1,inactive
9,O=S(=O)(O)OOS(=O)(=O)O,inactive
10,Cc1cc(Cl)ccc1OC(C)C(=O)O (stereo not given),inactive
11,CCOC(=O)CC(SP(=O)(OC)OC)C(=O)OCC (stereo not given),60.2 µM (active) and 56.4 µM (active)
12,C/C=C/c1ccc2c(c1)OCO2,inactive
13,CN(C)C(=O)Cl,inactive
14,Clc1cnc(Oc2ccc(Oc3ncc(Cl)cc3Cl)cc2)c(Cl)c1,inactive
15,CC[N+](=O)[O-],inactive
16,CNC(=O)O/N=C/C(C)(C)S(C)=O (stereo not given),2.87 µM (active) and 2.51 µM (active)
17,OCc1ccco1,inactive
18,C=CC(=O)OCCCCCC(C)C,inactive
19,Cl[C@H]1OCCO[C@@H]1Cl,inactive
20,CC(C)c1cccc(C(C)C)c1O,inactive
